Data on 32 compounds can be found in PubChem BioAssay (Tox21).

Structures are written as SMILES. Records with an inconclusive call do not appear. A call without a number means that no potency is given here. Activity calls are given as the source filed them. Unless noted, the call rests on the fitted dose curve; in most records, active means well fitted cell-killing curve with a large enough effect in the repeat runs (not every such curve was filed as active); inconclusive means weak or mixed curves, or effect the other way; inactive means no such curve, though single readings can be large or run the other way.

Sequence of Vitamin D3 receptor (Homo sapiens) (P11473 whole entry, looked up): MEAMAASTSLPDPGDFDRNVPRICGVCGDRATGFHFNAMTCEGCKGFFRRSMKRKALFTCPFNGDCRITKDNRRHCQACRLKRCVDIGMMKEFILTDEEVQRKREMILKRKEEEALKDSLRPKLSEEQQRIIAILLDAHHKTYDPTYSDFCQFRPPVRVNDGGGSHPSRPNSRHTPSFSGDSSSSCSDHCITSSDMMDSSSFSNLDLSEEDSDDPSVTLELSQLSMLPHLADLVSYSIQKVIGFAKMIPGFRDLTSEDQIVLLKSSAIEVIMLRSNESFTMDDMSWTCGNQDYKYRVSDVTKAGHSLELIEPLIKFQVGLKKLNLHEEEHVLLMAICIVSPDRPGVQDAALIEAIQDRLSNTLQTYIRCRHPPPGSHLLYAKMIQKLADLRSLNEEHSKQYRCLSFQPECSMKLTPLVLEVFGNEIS
Sequence of Bile acid receptor (Homo sapiens) (Q96RI1 whole entry, looked up): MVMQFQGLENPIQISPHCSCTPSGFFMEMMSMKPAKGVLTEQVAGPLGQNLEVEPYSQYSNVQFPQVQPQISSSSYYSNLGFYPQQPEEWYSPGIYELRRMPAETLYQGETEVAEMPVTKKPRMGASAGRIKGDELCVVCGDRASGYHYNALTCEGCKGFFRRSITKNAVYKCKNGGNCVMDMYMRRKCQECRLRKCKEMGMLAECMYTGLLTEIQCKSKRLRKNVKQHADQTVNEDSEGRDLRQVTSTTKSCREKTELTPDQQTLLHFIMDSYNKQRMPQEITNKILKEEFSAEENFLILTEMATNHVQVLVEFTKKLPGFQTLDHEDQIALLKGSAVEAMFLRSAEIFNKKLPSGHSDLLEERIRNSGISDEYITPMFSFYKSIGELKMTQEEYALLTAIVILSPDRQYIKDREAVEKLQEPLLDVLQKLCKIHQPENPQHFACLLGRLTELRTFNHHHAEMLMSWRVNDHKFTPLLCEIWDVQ

The target of the first assay is Bile acid receptor (Homo sapiens) (UniProt Q96RI1). The experiment in a line: qHTS assay to identify small molecule agonists of the farnesoid-X-receptor (FXR) signaling pathway (AID 743220; active means well fitted activation curve with a large enough effect in the signal ratio in the repeat runs, not every such curve was filed as active; the % refers to the signal ratio; further: potency means the concentration at half of the fitted maximal effect). The note with it: HEK293T FXR-UAS-bla, beta-lactamase FRET ratio, 16 h; series mostly up to 62.6 µM. An outline of the steps:
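FXR-UAS-bla HEK 293T cells carrying a UAS-driven beta-lactamase reporter were plated for 5 h at 37C/5% CO2, then exposed to DMSO-dissolved Tox21 10K compounds for 16 h at 37C. A LiveBLAzer B/G FRET substrate was loaded for 2 h at room temperature before fluorescence reading.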
(In qHTS, concentration-response curves come from the screen itself.)
As to `Cc1c(C)c2c(c(C)c1OC(=O)CCC(=O)O)CC[C@@](C)(CCC[C@H](C)CCC[C@H](C)CCCC(C)C)O2`, the Potency result is “inactive”.

On to `Nc1ccc2cc(S(=O)(=O)O)cc(O)c2c1N=Nc1ccccc1C(F)(F)F`, for which the Potency entry was “inactive”.

For `O=C(O)c1ccc(Cl)c(Cl)c1`, the Potency entry was “inactive”.

`CC(=O)OCC(C)OC(C)=O` (stereo unspecified): the Potency result was “inactive”.

Regarding `C=C(C)C(=O)OCC(O)COc1ccc(C(C)(C)c2ccc(OCC(O)COC(=O)C(=C)C)cc2)cc1` (stereo unspecified), the Potency entry was “inactive”.

`COCCCC/C(=N\OCCN)c1ccc(C(F)(F)F)cc1`: the Potency entry was “inactive”.

For the compound `Cc1cc2c(cc1C(F)(F)F)N(C(=O)Nc1ccc(Oc3cccnc3C)nc1)CC2`, the Potency entry was “inactive”.

For the compound `COc1cc(/C=C/C(=O)O[C@H]2CC[C@]34C[C@]35CC[C@]3(C)[C@@H]([C@H](C)CCC=C(C)C)CC[C@@]3(C)[C@@H]5CC[C@H]4C2(C)C)ccc1O`, the Potency entry is “inactive”.

For `N#CC1(c2ccc(F)cc2)CCC(=O)CC1`, the Potency result was “inactive”.

Take `CCCC(C)c1ccccc1O` (stereo unspecified): the Potency result was “inactive”.

Consider `NNC(=O)c1cccc(C(=O)NN)c1`, for which the Potency result was “inactive”.

With `Nc1ccccc1O`, the Potency entry is “inactive”.

With `Oc1cccc2cc3cccc(O)c3c(O)c12`, the Potency result is “inactive”.

On to `CNC(=O)c1ccccc1`, for which the Potency entry was “inactive”.

Consider `Nc1c2ccccc2nc2ccccc12`, for which the Potency is 9.44 µM (active).

On to `OCCCCCCCCCCCCBr`, for which the Potency entry was “inactive”.

With `CCCC1O[C@@H]2C[C@H]3[C@@H]4CCC5=CC(=O)C=C[C@]5(C)[C@H]4[C@@H](O)C[C@]3(C)[C@]2(C(=O)CO)O1` (stereo partly specified), the Potency result was “inactive”.

As for `CC[C@H](c1ccc(O)cc1)[C@@H](CC)c1ccc(O)cc1`, the Potency entry is “inactive”.

With `Clc1ccc2nsnc2c1NC1=NCCN1`, the Potency entry was “inactive”.

For `CC(C)(C)C(=O)OCOC(=O)[C@@H]1N2C(=O)[C@@H](NC(=O)[C@H](N)c3ccccc3)[C@H]2SC1(C)C`, the Potency result is “inactive”.

`ON=C1CCCC1`: the Potency result is “inactive”.

Tested on in the next assay: not listed separately
The experiment in a line: qHTS assay to identify small molecule antagonists of the farnesoid-X-receptor (FXR) signaling pathway - cell viability counter screen (AID 743221). Further: nearly all actives have a fitted effect of over 50% in size. Further: potency means the concentration at half of the fitted maximal effect. The settings on record: FXR-bla HEK293T viability, CellTiter-Glo luminescence, 16 h; series mostly up to 62.6 µM. An outline of the steps: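 Quantitative HTS of the Tox21 10K library run in parallel with the beta-lactamase reporter read. HEK 293T cells carrying a UAS-driven bla reporter got compound and 50 uM CDCA (final) for 16 h; ATP-based luminescence followed.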
In the case of `Cc1c(C)c2c(c(C)c1OC(=O)CCC(=O)O)CC[C@@](C)(CCC[C@H](C)CCC[C@H](C)CCCC(C)C)O2`, the Potency entry is “inactive”.

Regarding `Nc1ccc2cc(S(=O)(=O)O)cc(O)c2c1N=Nc1ccccc1C(F)(F)F`, the Potency entry is “inactive”.

With `O=C(O)c1ccc(Cl)c(Cl)c1`, the Potency entry was “inactive”.

Consider `CC(=O)OCC(C)OC(C)=O` (stereo unspecified), for which the Potency result was “inactive”.

For `Cc1cccc(S(=O)(=O)O)c1C`, the Potency result is “inactive”.

Turning to `Cc1cc2c(cc1C(F)(F)F)N(C(=O)Nc1ccc(Oc3cccnc3C)nc1)CC2`, the Potency result is “inactive”.

As for `COc1cc(/C=C/C(=O)O[C@H]2CC[C@]34C[C@]35CC[C@]3(C)[C@@H]([C@H](C)CCC=C(C)C)CC[C@@]3(C)[C@@H]5CC[C@H]4C2(C)C)ccc1O`, the Potency result was “inactive”.

As for `N#CC1(c2ccc(F)cc2)CCC(=O)CC1`, the Potency entry was “inactive”.

With `CCCCN(CCCC)C(=O)N(CCCC)CCCC`, the Potency entry was “inactive”.

For `O=C1c2ccccc2Cc2ccccc21`, the Potency entry is “inactive”.

For `CCCC(C)c1ccccc1O` (stereo unspecified), the Potency result was “inactive”.

Turning to `O=C(NO)C1(NS(=O)(=O)c2ccc(Oc3ccc(F)cc3)cc2)CCOCC1`, the Potency entry was “inactive”.

In the case of `CN(C)CCCOC1(Cc2ccccc2)CCCCCC1`, the Potency result was “inactive”.

As for `Cc1ccc(O)c(C(C)(C)C)c1`, the Potency is 43.6 µM (active).

For the compound `NNC(=O)c1cccc(C(=O)NN)c1`, the Potency entry is “inactive”.

Consider `CCCCCCCCCCCCCCCC(=O)OC[C@H](O)[C@H]1OC(=O)C(O)=C1O`, for which the Potency entry is “inactive”.

Consider `Nc1ccccc1O`, for which the Potency result was “inactive”.

As to `Oc1cccc2cc3cccc(O)c3c(O)c12`, the Potency result is “inactive”.

On to `CNC(=O)c1ccccc1`, for which the Potency result is “inactive”.

With `Nc1c2ccccc2nc2ccccc12`, the Potency entry was “inactive”.

Regarding `OCCCCCCCCCCCCBr`, the Potency result was “inactive”.

Consider `COC(=O)c1cc(Cl)ccc1OC`, for which the Potency entry is “inactive”.

As for `CCCC1O[C@@H]2C[C@H]3[C@@H]4CCC5=CC(=O)C=C[C@]5(C)[C@H]4[C@@H](O)C[C@]3(C)[C@]2(C(=O)CO)O1` (stereo partly specified), the Potency entry was “inactive”.

Regarding `CCCCCCCCCCC=O`, the Potency result is “inactive”.

Consider `CC[C@H](c1ccc(O)cc1)[C@@H](CC)c1ccc(O)cc1`, for which the Potency result was “inactive”.

Turning to `Clc1ccc2nsnc2c1NC1=NCCN1`, the Potency result was “inactive”.

Consider `O=c1cc(-c2ccc(O)cc2)oc2cc(O)cc(O)c12`, for which the Potency result is “inactive”.

Consider `CSc1cnc(C)cn1`, for which the Potency entry is “inactive”.

For the compound `CC(C)(C)C(=O)OCOC(=O)[C@@H]1N2C(=O)[C@@H](NC(=O)[C@H](N)c3ccccc3)[C@H]2SC1(C)C`, the Potency result is “inactive”.

Regarding `ON=C1CCCC1`, the Potency entry was “inactive”.

The target in another assay is Vitamin D3 receptor (Homo sapiens) (UniProt P11473). The experiment in a line: qHTS assay to identify small molecule agonists of the vitamin D receptor (VDR) signaling pathway (AID 743222; calls by dose curve). The note with it: HEK293T VDR-UAS-bla, beta-lactamase FRET ratio, 16 h; series mostly up to 63.5 µM. An outline of the steps:
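Fluorescence from cleaved LiveBLAzer B/G FRET substrate served as readout. VDR-bla cells had been treated 16 h at 37C with test compounds in DMSO, following a 4 h settling period, and substrate was loaded for 2 h at RT.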
`Nc1ccc2cc(S(=O)(=O)O)cc(O)c2c1N=Nc1ccccc1C(F)(F)F`: the Potency entry is “inactive”.

For `O=C(O)c1ccc(Cl)c(Cl)c1`, the Potency entry was “inactive”.

Regarding `CC(=O)OCC(C)OC(C)=O` (stereo unspecified), the Potency result was “inactive”.

`C=C(C)C(=O)OCC(O)COc1ccc(C(C)(C)c2ccc(OCC(O)COC(=O)C(=C)C)cc2)cc1` (stereo unspecified): the Potency entry is “inactive”.

Turning to `Cc1cccc(S(=O)(=O)O)c1C`, the Potency entry was “inactive”.

In the case of `COCCCC/C(=N\OCCN)c1ccc(C(F)(F)F)cc1`, the Potency entry was “inactive”.

For `Cc1cc2c(cc1C(F)(F)F)N(C(=O)Nc1ccc(Oc3cccnc3C)nc1)CC2`, the Potency entry was “inactive”.

Consider `N#CC1(c2ccc(F)cc2)CCC(=O)CC1`, for which the Potency result was “inactive”.

On to `CCCCN(CCCC)C(=O)N(CCCC)CCCC`, for which the Potency entry was “inactive”.

Regarding `O=C1c2ccccc2Cc2ccccc21`, the Potency result was “inactive”.

With `CCCC(C)c1ccccc1O` (stereo unspecified), the Potency entry is “inactive”.

In the case of `CN(C)CCCOC1(Cc2ccccc2)CCCCCC1`, the Potency entry is “inactive”.

Take `Cc1ccc(O)c(C(C)(C)C)c1`: the Potency result is “inactive”.

With `NNC(=O)c1cccc(C(=O)NN)c1`, the Potency result is “inactive”.

Take `CCCCCCCCCCCCCCCC(=O)OC[C@H](O)[C@H]1OC(=O)C(O)=C1O`: the Potency entry is “inactive”.

`Nc1ccccc1O`: the Potency entry is “inactive”.

`CNC(=O)c1ccccc1`: the Potency entry is “inactive”.

Regarding `OCCCCCCCCCCCCBr`, the Potency result was “inactive”.

With `COC(=O)c1cc(Cl)ccc1OC`, the Potency entry is “inactive”.

On to `CCCC1O[C@@H]2C[C@H]3[C@@H]4CCC5=CC(=O)C=C[C@]5(C)[C@H]4[C@@H](O)C[C@]3(C)[C@]2(C(=O)CO)O1` (stereo partly specified), for which the Potency result was “inactive”.

With `CCCCCCCCCCC=O`, the Potency entry is “inactive”.

In the case of `CC[C@H](c1ccc(O)cc1)[C@@H](CC)c1ccc(O)cc1`, the Potency entry was “inactive”.

`Clc1ccc2nsnc2c1NC1=NCCN1`: the Potency result is “inactive”.

`CC(C)(C)C(=O)OCOC(=O)[C@@H]1N2C(=O)[C@@H](NC(=O)[C@H](N)c3ccccc3)[C@H]2SC1(C)C`: the Potency result was “inactive”.

With `ON=C1CCCC1`, the Potency entry was “inactive”.
